Values joined by “and” are separate entries in the source; they are usually repeats but may differ in a detail not shown here. Equal entries are not always repeated. Inconclusive results are not listed. Active and inactive are the calls of the source. Unless noted, the call rests on the fitted dose curve; in most records, active means well fitted curve in the direction sought with a large enough effect in the repeat runs; inconclusive means weak or mixed curves; inactive means no such curve, though single readings can be large; an effect the other way counts as inactive or inconclusive.

A short description of test [1]: qHTS assay to identify small molecule antagonists of the glucocorticoid receptor (GR) signaling pathway - cell viability counter screen (AID 720693). Further: nearly all actives have a fitted effect of over 55% in size. The note with it: GR-bla HeLa viability, CellTiter-Glo luminescence, 18 h, with 5 nM dexamethasone present; series mostly up to 58.5 µM. Background: qHTS replaces the single test concentration by a dilution series.
A short description of test [2]: qHTS assay for identifying genotoxic compounds that show differential cytotoxicity against isogenic chicken DT40 cell lines with known DNA damage response pathways - wild type cell line (AID 743012). Further: nearly all actives have a fitted effect of over 60% in size. The note with it: DT40 wild type chicken cells viability, CellTiter-Glo, 40 h; series mostly up to 68.4 µM. The gist of the method:
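Viability of DNA repair-proficient chicken DT40 cells was assessed by CellTiter-Glo luminescence following 40 h compound exposure at 37 C/5% CO2.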

A short description of test [3]: qHTS assay for identifying genotoxic compounds that show differential cytotoxicity against isogenic chicken DT40 cell lines with known DNA damage response pathways - Rev3 mutant cell line (AID 743014). Further: nearly all actives have a fitted effect of over 55% in size. The note with it: chicken DT40 Rev3-/- viability, CellTiter-Glo, 40 h; series mostly up to 68.4 µM.
The nature of test [4]: qHTS assay to identify small molecule antagonists of the androgen receptor (AR) signaling pathway - cell viability counter screen (AID 743033; further: nearly all actives have a fitted effect of over 45% in size). The note with it: AR-bla HEK293 viability, CellTiter-Glo luminescence, 16 h; series mostly up to 58.5 µM.
The target of test [5] is Androgen receptor (Homo sapiens) (UniProt P10275). In words: qHTS assay to identify small molecule antagonists of the androgen receptor (AR) signaling pathway (AID 743035; active means well fitted inhibition curve with a large enough effect in the signal ratio in the repeat runs, not every such curve was filed as active; the % refers to the signal ratio). The note with it: HEK293 AR-UAS-bla, R1881-stimulated, beta-lactamase FRET, 16 h; series mostly up to 58.5 µM. The gist of the method: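 Reporter HEK293 cells were exposed to compounds and R1881 overnight (16 h, 37C); beta-lactamase activity was then quantified by FRET fluorescence.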
Androgen receptor (Homo sapiens), sequence (P10275 whole entry, looked up): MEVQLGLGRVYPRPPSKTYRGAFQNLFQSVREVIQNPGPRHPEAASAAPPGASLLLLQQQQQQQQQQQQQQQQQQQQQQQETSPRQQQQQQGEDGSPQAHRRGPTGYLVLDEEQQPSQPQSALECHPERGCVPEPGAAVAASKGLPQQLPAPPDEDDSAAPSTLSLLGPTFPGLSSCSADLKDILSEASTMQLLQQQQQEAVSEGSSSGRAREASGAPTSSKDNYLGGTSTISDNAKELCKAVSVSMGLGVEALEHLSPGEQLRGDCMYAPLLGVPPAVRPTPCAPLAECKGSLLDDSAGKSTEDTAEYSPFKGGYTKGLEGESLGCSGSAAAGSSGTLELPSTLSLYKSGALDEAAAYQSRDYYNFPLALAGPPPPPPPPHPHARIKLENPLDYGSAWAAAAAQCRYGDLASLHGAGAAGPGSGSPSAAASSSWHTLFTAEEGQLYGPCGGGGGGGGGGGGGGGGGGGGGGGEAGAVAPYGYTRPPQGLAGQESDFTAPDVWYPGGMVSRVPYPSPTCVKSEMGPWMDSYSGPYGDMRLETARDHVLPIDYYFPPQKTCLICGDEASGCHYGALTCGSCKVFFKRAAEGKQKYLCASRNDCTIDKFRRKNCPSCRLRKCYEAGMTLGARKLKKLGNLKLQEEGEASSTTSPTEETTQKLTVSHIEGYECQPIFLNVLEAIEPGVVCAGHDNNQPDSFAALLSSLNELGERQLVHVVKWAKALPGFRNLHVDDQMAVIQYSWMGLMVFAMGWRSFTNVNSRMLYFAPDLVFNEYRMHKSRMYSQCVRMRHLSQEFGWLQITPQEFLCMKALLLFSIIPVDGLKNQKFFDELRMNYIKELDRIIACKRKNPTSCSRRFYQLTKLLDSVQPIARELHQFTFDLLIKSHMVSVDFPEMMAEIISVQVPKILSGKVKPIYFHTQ

Test [6] has the same target. In words: qHTS assay to identify small molecule agonists of the androgen receptor (AR) signaling pathway (AID 743036; active means well fitted activation curve with a large enough effect in the signal ratio in the repeat runs, with a control signal flat, not every such curve was filed as active; the % refers to the signal ratio; further: potency means the concentration at half of the fitted maximal effect). The note with it: HEK293 AR-UAS-bla GripTite, beta-lactamase FRET ratio, 16 h; series mostly up to 62.4 µM. The method, boiled down:
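Reporter line: GeneBLAzer AR-UAS-bla-GripTite (HEK293). Steps: plate cells, 4 h rest, add compounds, 16 h at 37C, add LiveBLAzer B/G substrate, 2 h at RT, read fluorescence.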

Test [7] has the same target. In words: qHTS assay to identify small molecule agonists of the androgen receptor (AR) signaling pathway using the MDA cell line (AID 743040; further: nearly all actives have a fitted effect of over 20% in size; further: potency means the concentration at half of the fitted maximal effect). The conditions noted are these: MDA-kb2 AR-luc cells, MMTV luciferase, 16 h; series mostly up to 70.3 µM. The method, boiled down: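 Cell-based luciferase reporter: MDA-kb2, MMTV promoter (AR + GR response elements). 16 h compound exposure at 37C; ONE-Glo, 30 min RT, luminescence.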

The nature of test [8]: qHTS assay to identify small molecule antagonists of the androgen receptor (AR) signaling pathway using the MDA cell line - cell viability counter screen (AID 743041; further: nearly all actives have a fitted effect of over 45% in size). The note with it: MDA-kb2 viability, CellTiter-Fluor, 16 h, cells co-treated with R1881 androgen agonist; series mostly up to 70.3 µM. The gist of the method:
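In this qHTS counter assay, fluorescence intensity after CellTiter-Fluor addition indicated viability of MDA-kb2 AR-luc cells given compounds and R1881 for 16 h at 37C.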

Test [9] addresses Androgen receptor (Homo sapiens) (UniProt P10275). As to the kind of experiment: qHTS assay to identify small molecule antagonists of the androgen receptor (AR) signaling pathway using the MDA cell line (AID 743042; further: nearly all actives have a fitted effect of over 55% in size). The conditions noted are these: MDA-kb2 AR-luc, MMTV luciferase, R1881 antagonist, 16 h; series mostly up to 70.3 µM. The gist of the method: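 MDA-kb2 cells (human breast carcinoma, stably carrying an MMTV-luciferase reporter responsive to AR and GR) were plated at 3,000 cells/well and preincubated 5 hr at 37C, then given compound plus R1881 agonist for 16 h. ONE-Glo luminescence was read.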

Test [10] is described as follows: qHTS assay for identifying genotoxic compounds that show differential cytotoxicity against isogenic chicken DT40 cell lines with known DNA damage response pathways - Rad54/Ku70 mutant cell line (AID 743015). Further: nearly all actives have a fitted effect of over 60% in size. The conditions noted are these: DT40 Rad54/Ku70 mutant viability, CellTiter-Glo, 40 h; series mostly up to 66.8 µM.

`COc1ccc(C)cc1N`: the compound was called inactive in test [1], in test [4], in test [5] and in test [9]. Besides, the Potency result in test [2], in test [3], in test [6], in test [7] and in test [8] was “inactive” each time.

With `C[Si]1(C)O[Si](C)(C)O[Si](C)(C)O[Si](C)(C)O1`, the compound was classed as inactive in test [1] and in test [4]. Further, the Potency entry in test [2], in test [3], in [10] and in test [8] was “inactive” each time.

On to `CCCCCCCCCCCCCCCC(=O)OC(C)C`, for which the outcome in [1] and in test [4] was inactive. Besides, the Potency entry in test [2], in test [3], in test [10] and in [8] was “inactive” each time.

Regarding `OC1C(O)C(O)C(O)C(O)C1O` (stereo unspecified), the compound was classed as inactive in test [1] and in test [4]. The Potency entry in test [2], in test [3], in test [10] and in test [8] was “inactive” in each case.

Regarding `CCO[Si](CCCN)(OCC)OCC`, the compound was classed as inactive in test [1] and in [4]. For the same compound, the Potency entry in test [2], in test [3], in test [10] and in [8] was “inactive” in each case.

As for `CCCCCCO`, the outcome in [1] and in [4] was inactive. In addition, the Potency result in test [2], in test [3], in [10] and in test [8] was “inactive” each time.

On to `COc1ccccc1OCC(O)CO` (stereo unspecified), for which the compound was called inactive in test [1], in test [4], in [5] and in test [9]. Also, the Potency entry in test [2], in test [3], in test [6], in test [7] and in [8] was “inactive” throughout.

As for `O=c1[nH]cnc2[nH]ncc12`, the outcome in test [1] and in test [4] was inactive. Also, the Potency result in test [2], in [3], in [10] and in test [8] was “inactive” each time.

Consider `O=[N+]([O-])c1ccc2nc[nH]c2c1`, for which the compound was called inactive in test [1] and in test [4]. Further, the Potency entry in test [2], in [3], in [10] and in test [8] was “inactive” in each case.

`O=C1CCCC1`: the compound was called inactive in test [1] and in test [4]. Besides, the Potency result in test [2], in test [3], in test [10] and in test [8] was “inactive” in each case.

`Cc1ccc([N+](=O)[O-])cc1S(=O)(=O)O`: the call in test [1], in test [4], in [5] and in [9] was inactive. Besides, the Potency entry in test [2], in test [3], in [6], in test [7] and in test [8] was “inactive” in each case.

In the case of `C[C@]12CCC(=O)C=C1CC[C@@H]1[C@@H]2[C@@H](O)C[C@@]2(C)[C@H]1CC[C@]2(O)C(=O)CO`, the outcome in test [1], in [5] and in [9] was inactive. Also, the Potency result in test [2], in test [3], in test [10] and in test [8] was “inactive” each time. For the same compound, the Potency in test [6] was 21.3 nM (active) and 27.8 nM (active); in test [7], 119 nM (active) and 69.3 nM (active).

As for `Nc1nc(N)nc(-c2ccccc2)n1`, the compound was classed as inactive in test [1] and in test [4]. Also, the Potency entry in [2], in test [3], in test [10] and in test [8] was “inactive” in each case.

`CC(C)OP(=O)(CP(=O)(OC(C)C)OC(C)C)OC(C)C`: the Potency result in test [10] was “inactive”.

As to `CC(=O)OCc1ccco1`, in test [10], the Potency entry was “inactive”.

As for `CSc1ccc(Cl)cc1`, the compound was classed as inactive in [5] and in test [9]. Also, the Potency entry in test [6] and in [7] was “inactive” each time.

These data come from PubChem BioAssay (Tox21).
